# Values joined by “and” are separate entries in the source; they are usually repeats but may differ in a detail not shown here. Equal values may be shown once. This is part of a sample that, as a whole, favours compounds with a hit. Of some 83,000 tested, about 20% had one in any assay.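 Step 1: grow cells in 96-well plates. Step 2: add test compound at a single concentration. Step 3: incubate 48 h. Step 4: record percent growth.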 Values without a mark were called inactive. Active and inactive are the calls of the source. How the source made its calls: active means growth percent below 10; inactive means the rest.
# Experiments:
# Experiment in all cases: NCI-60 one-dose screen, 48 h (100 = growth as untreated, 0 = no growth, -100 = all killed)
# SK-MEL-2 melanoma = conditions: 10 µM
# EKVX NSCLC = conditions: 10 µM
# SN12C renal = conditions: 10 µM
# UO-31 renal = conditions: 10 µM
# TK-10 renal = system: TK-10 renal
# ACHN renal = conditions: 10 µM
# CAKI-1 renal = conditions: 10 µM
# CCRF-CEM leukemia = conditions: 10 µM
# MOLT-4 leukemia = conditions: 10 µM
# A498 renal = conditions: 10 µM
SMILES,growth (SK-MEL-2 melanoma),growth (EKVX NSCLC),growth (SN12C renal),growth (UO-31 renal),growth (TK-10 renal; 10 µM unless noted),growth (ACHN renal),growth (CAKI-1 renal),growth (CCRF-CEM leukemia),growth (MOLT-4 leukemia),growth (A498 renal),growth (TK-10 renal; 10 µM),growth (TK-10 renal; 100 µM)
N#CC1(Nc2ccc3c4c(cccc24)CC3)CCCCC1,90.3%,102%,92.7%,55.6%,102%,101%,74.8%,59%,70.1%,,,
O=c1cc(-c2ccccc2)nc2cc(-c3ccco3)[nH]n12,102%,89.7%,96%,74.6%,124%,91%,,78.7%,87%,82.1%,,
N#Cc1ccc(NC(=O)Nc2cccc(C#N)c2)cc1,97.3%,94.5%,94%,75.6%,113%,92.5%,,72.4%,78.7%,86%,,
C#CCSc1nnnn1-c1ccc(Br)c(C)c1,86.9%,35.7%,71.8%,-93.1% (active),111%,92.5%,,87.5%,88.4%,124%,,
O=S(=O)(O)c1ccc(O)c2ccccc12,97.2%,88.9%,103%,77.7%,,100%,68.5%,99.4%,95.4%,112%,,
Nc1nc(N)c(N=Nc2ccc(C(=O)O)cc2)c(N)n1,97.1%,100%,91.4%,53.6%,130%,103%,,102%,102%,96.2%,,
Nc1ccc(N=Nc2ccc(O)cc2)c(N)n1,97.1%,67.6%,72.8%,34.7%,93.7%,26.3%,39.1%,37.4%,46.1%,,,
COc1cc(C2NC(=O)C(C#N)=C(Nc3cccc(C)c3)S2)ccc1O (stereo unspecified),123%,94.9%,90.3%,94.8%,106%,101%,,76%,93%,112%,,
COc1cc(C(=O)NC(=S)Nc2ccc3ccccc3c2)cc(OC)c1OC,83.6%,102%,104%,66.7%,117%,93.7%,75.1%,98.6%,89.4%,,,
CCCC1(c2ccccc2)NC(=O)NC1=O (stereo unspecified),103%,118%,104%,,95.2%,103%,116%,99.7%,123%,121%,,
CCCOC(=O)C(O)c1ccccc1 (stereo unspecified),106%,50.6%,102%,,106%,98.3%,96.3%,88.8%,110%,94.7%,,
C=CCc1cc(C(C)=O)cc(OC)c1O,130%,100%,105%,,102%,121%,98.2%,106%,98%,100%,,
O=C1Cc2ccccc2C(=O)O1,103%,107%,101%,,110%,111%,99.9%,85.8%,85.4%,123%,,
CCc1nc(N)nc(N)c1-c1ccc(Cl)cc1,105%,74.9%,64.7%,,104%,40.9%,91.4%,68.4%,56.4%,87.7%,,
COC(=O)c1cc(-c2ccc(Cl)c(Cl)c2)[nH]c(=O)c1C#N,120%,94.4%,93.7%,,103%,94.8%,87.5%,104%,107%,125%,,
COC(=O)C(O)c1ccccc1 (stereo unspecified),103%,119%,97%,,106%,100%,114%,98.1%,105%,132%,,
COC(=O)c1[nH]c(=O)c(C#N)c(C(=O)OC)c1C(=O)c1ccccc1,114%,91.4%,95%,,143%,98.1%,90%,105%,104%,113%,,
Cc1ccccc1N=C(c1ccccc1)C1C(=O)c2ccccc2C1=O,59.9%,88.9%,90.9%,82.5%,,88.3%,84.6%,65.1%,56.4%,-13.7% (active),,
Cc1cc(C(C)(C)C)cc(C)c1Br,105%,100%,100%,,113%,104%,93.5%,92.2%,99%,104%,,
COc1ccc(-c2cc(-c3cc(-c4ccc(OC)cc4)nc(N)n3)nc(N)n2)cc1,115%,92.1%,93.8%,,102%,97.6%,91.9%,76.7%,112%,94.1%,,
NC(=S)N/N=C/c1ccc(N)cc1,104%,101%,108%,91.6%,,108%,101%,87.2%,77.7%,91.2%,,
CC(=O)c1sc2c(c1OC(=O)c1ccc(Cl)cc1Cl)c(=O)n(-c1ccccc1)c(=S)n2-c1ccccc1,-43.9% (active),51.4%,13.4%,,,-18.2% (active),13.5%,-24.2% (active),-11.4% (active),-41.9% (active),-9.03% (active),2.01% (active) and -66.5% (active)
CC1(O)OC(COc2ccc(Cl)cc2)COC1O (stereo unspecified),126%,94.7%,101%,,108%,103%,90.1%,98.7%,60.9%,100%,,
Cc1ccc(/C=C2\SC(=S)N(c3ccc(F)cc3)C2=O)o1,96.3%,82.4%,87%,,102%,48.6%,54.9%,89.2%,79.1%,112%,,
O=C1NC(=O)C2C(=O)NC(=O)C1C21CCc2ccccc21 (stereo unspecified),118%,90.1%,100%,,145%,95.6%,77.7%,78.6%,111%,137%,,
C=CCNc1ccccc1,95.5%,108%,94.1%,,95.7%,101%,114%,93.6%,95.4%,119%,,
CCCCNC(=O)C(=O)NCCCC,123%,95.5%,98.8%,,96.4%,110%,91.8%,101%,129%,114%,,
CC(=O)/C(Cc1ccccc1)=N/O,99.7%,92.4%,105%,96.2%,,98.6%,100%,99%,85%,75.6%,,
CNC(=S)NC(C)(C)C,122%,96.2%,102%,,96.8%,108%,92.6%,88.6%,106%,112%,,
COc1ccccc1NC(=O)C1=C(C)NC(C)=C(C(=O)Nc2ccccc2OC)C1c1cccc([N+](=O)[O-])c1,79.6%,44.1%,68.4%,,97.4%,54.6%,50.1%,64.5%,37.4%,128%,,

# Reference: PubChem BioAssay (NCI)
